Vc quorum ag-1: inducers of Vibrio cholerae quorum light production without autoinducers, primary screen, BH1578 luxS cqsA deficient, single point; V. cholerae BH1578 lux reporter, luminescence, 6 h; activation, % at 18.7 µM; 350,000 compounds, 0.16% hits; in the data active means activation mostly above about 9.7%, no sharp cut-off; inconclusive means no clear call, values can overlap the other calls; inactive means mostly below about 3.7%
MazEF act: activators of E. coli MazEF toxin-antitoxin RNase, primary screen, biochemical, fluorescence, uHTS. 350,000 compounds, 0.32% hits. activation, % at 20 µM. AID 504720, 2011. FAM/BHQ RNA-DNA oligo cleavage fluorescence, 5 h; in the data active means activation above about 50%
Anthrax LF prot: Bacillus anthracis LF protease inhibitors, primary screen, biochemical, multiplex microsphere, MLPCN library; inhibition, % at 10 µM; 360,000 compounds, 0.12% hits; Lethal factor (Bacillus anthracis), P15917; multiplex microsphere protease cleavage assay; further: plate controls were buffer without enzyme for full effect and enzyme alone for no effect
Target sequence (P15917 whole entry, looked up): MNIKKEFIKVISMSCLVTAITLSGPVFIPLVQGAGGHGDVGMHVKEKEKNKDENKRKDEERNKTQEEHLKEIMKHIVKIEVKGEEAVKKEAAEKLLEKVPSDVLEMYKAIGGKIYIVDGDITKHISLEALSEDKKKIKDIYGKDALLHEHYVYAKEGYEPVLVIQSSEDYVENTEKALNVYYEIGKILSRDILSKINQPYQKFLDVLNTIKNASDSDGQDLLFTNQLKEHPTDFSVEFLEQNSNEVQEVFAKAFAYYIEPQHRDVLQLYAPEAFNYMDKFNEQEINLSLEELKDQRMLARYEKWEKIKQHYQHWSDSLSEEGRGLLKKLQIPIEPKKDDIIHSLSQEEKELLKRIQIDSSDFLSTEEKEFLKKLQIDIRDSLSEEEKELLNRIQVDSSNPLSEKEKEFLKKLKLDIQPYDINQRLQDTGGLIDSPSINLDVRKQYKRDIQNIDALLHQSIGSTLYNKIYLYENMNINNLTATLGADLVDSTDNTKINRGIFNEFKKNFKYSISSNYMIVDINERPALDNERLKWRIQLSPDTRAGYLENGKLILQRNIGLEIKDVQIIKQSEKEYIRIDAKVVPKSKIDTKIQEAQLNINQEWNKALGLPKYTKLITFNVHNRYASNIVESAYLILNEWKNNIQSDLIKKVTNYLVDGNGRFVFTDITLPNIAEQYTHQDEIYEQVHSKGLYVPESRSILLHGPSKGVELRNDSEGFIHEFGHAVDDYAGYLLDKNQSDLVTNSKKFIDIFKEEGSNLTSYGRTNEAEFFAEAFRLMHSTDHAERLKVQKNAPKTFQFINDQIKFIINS
Bead autofluor: counter-screen for toxin protease inhibitors: compound fluorescence; 360,000 compounds, 3.1% hits; fluorescence intensity (concentration not given with the values); compound autofluorescence counterscreen, microsphere flow cytometry; active compounds read high; in the data active means fluorescence intensity above about 16000; inconclusive means no clear call, values can overlap the other calls
BoNT-F LC inh: BoNT/F light chain protease inhibitors, primary screen, biochemical, flow cytometry, MLPCN library; Botulinum neurotoxin type F light chain protease (Clostridium botulinum); Multiplex microsphere protease cleavage assay; inhibition, % at 10 µM; 360,000 compounds, 0.22% hits; in the data active means inhibition above about 35%, passing the limit was not always enough; inconclusive means no clear call, values can overlap the other calls; further: plate controls were buffer without enzyme for full effect and enzyme alone for no effect
BoNT-A LC inh2: BoNT/A light chain protease inhibitors, primary screen, biochemical, flow cytometry, MLPCN library. 360,000 compounds, 0.17% hits. inhibition, % at 10 µM. AID 588499, 2011. multiplex microsphere protease substrate cleavage; further: plate controls were buffer without enzyme for full effect and enzyme alone for no effect
Vc quorum ag-2: V. cholerae lux activation without autoinducers – BH1578 luxS cqsA deficient, cherry-pick, plate reader, dose response; shares compounds with Vc quorum ag-1; V. cholerae BH1578 lux reporter, luminescence, 6 h; activation, % at 50 µM; 620 tested, under 10 active; call rule not given here
HeLa tox: HeLa cell cytotoxicity, dose response, cytotoxicity control, 24 h, dry powder. shares compounds with Vc quorum ag-1. HeLa viability, CellTiter-Glo ATP luminescence. AID 624140, 2012. 25 tested, under 10 active. activity change, negative = cytotoxicity, % at 35 µM;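 active means signal drop with fitted half-maximal concentration at or below twice the highest valid dose; inconclusive means flat curve with 30 to 70% loss, or poor fit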
An asterisk follows results filed as active; i = inactive; ? = inconclusive; · = not tested or not shown; + = active, no number. Only some compounds are listed: those with a hit (about 3.9% of all), similar ones and a draw of the others. Unless noted, no stated cut-off is given here; in the data, active means inhibition above about 30%; inconclusive means no clear call, values can overlap the other calls; inactive means below that.

SMILES	Vc quorum ag-1	MazEF act	Anthrax LF prot	Bead autofluor	BoNT-F LC inh	BoNT-A LC inh2	Vc quorum ag-2	others
C/C(=N\NC(=O)c1ccc2c(c1)OCO2)c1ccc(NC(=O)CCCC(=O)O)cc1	-1.2	3.4	-3.7	4467	-9.3	2.2	·
O=C(CN1C(=O)CSC1=O)NC1CCCCC1	16.7*	3.8	-4.5	7404	11.6	1.5	3.4
COc1cc2c(cc1OC)C(c1ccc(C)cc1)NC(=O)C2 (centres undefined)	99.6*	-2.0	0.8	3555	9.5	-2.0	0.7
Cc1ccc(C(=O)OCC(=O)NCCNC(=O)COC(=O)c2ccc(C)s2)s1	12.5	2.0	-0.8	6204	-7.2	-2.1	-0.1
COc1ccc2[nH]c(=O)c(CN(C(=O)c3cccnc3)c3ccc(C)cc3)cc2c1	18.4	0.4	2.8	3359	-0.8	-0.4	0.1
CC(C)NC(=O)CSc1nc(N)c(NC(=O)c2ccco2)c(=O)[nH]1	i	-0.3	-2.6	2537	5.1	0.2	·
Cc1nc(N2CCN(Cc3ccc4c(c3)OCO4)CC2)nc2c1C(=O)CC(c1ccco1)C2 (centres undefined)	-0.5	-6.4	?	?	?	?	·
COc1cc(C(N)=O)cc(Br)c1OC	25.0*	0.7	1.1	2950	3.5	0.1	0.3
CON1C(=O)C(=O)N(OC)C(C)(C)C1(C)C	-0.4	-1.5	0.8	2149	1.7	0.1	·
COc1ccc(-c2cc(CCCC(=O)NCCc3cc(OC)ccc3OC)no2)cc1	12.5	-0.5	-3.4	8537	-10.5	-0.9	8.3
Cc1ccc(N(C(=O)c2csnn2)C(C(=O)NC2CCCCC2)c2cccnc2)cc1C (centres undefined)	-0.3	-20.3	20.4	3639	18.3	-2.9	·
CC(=O)c1ccc(S(=O)(=O)Nc2cccc(-c3ccc4nncn4n3)c2)cc1	23.3*	1.2	-0.1	2879	-0.3	-0.3	0.4
Cc1cccc(NC(=S)NCCc2c[nH]c3ccccc23)c1	-0.3	1.3	0.2	2252	-2.8	0.2	·
COc1ccccc1NC(=O)CN(C)S(=O)(=O)c1cccc2cccnc12	-0.4	-1.4	0.2	5180	5.1	0.7	·
CCCCN(C)CCNC(=O)c1ccc2c(c1)NC(=O)C(N1CCCCC1)S2 (centres undefined)	16.7*	-2.3	-2.9	2874	2.3	0.2	0.1
O=C(Cn1cnc2sc(-c3ccccc3)cc2c1=O)NCc1ccccc1	-0.2	-24.7	0.0	9905	-1.0	-0.3	·
COc1cccc(CN(C(=O)c2cc3ccccc3oc2=O)C2CCS(=O)(=O)C2)c1 (centres undefined)	i	6.4	-2.2	6261	-4.3	-1.6	·
COc1ccccc1N(C(=O)c1snc(C(N)=O)c1N)C(C(=O)NC1CCCC1)c1ccc(N(C)C)cc1 (centres undefined)	0.0	3.4	3.3	2939	-12.1	-0.4	·
Cc1noc(C)c1COc1ccc(C(=O)NCC(c2c(F)cccc2Cl)N(C)C)cc1 (centres undefined)	19.3	0.7	1.2	5663	11.9	4.7	-0.2
COc1ccccc1C(=O)COC(=O)Cn1[nH]c(=O)c2ccccc2c1=O	-1.6	8.2	-2.2	5259	-1.1	0.6	·
CC(C)(C)c1ccc(S(=O)(=O)NC(=O)C2(C)CCN2C(=O)CC2CCCCC2)cc1 (centres undefined)	-4.5	·	2.0	2751	-3.1	0.6	·
Cc1occc1-c1nnc(SCC(=O)N2CCCCC2C)o1 (centres undefined)	i	0.1	2.2	4861	7.4	1.3	·
CCCCNC(=O)COC(=O)c1ccc(N(C)C)cc1	170.1*	1.3	2.2	4448	-5.6	-1.1	358.9
CCOC(=O)c1cnn(CCOC(=O)c2ccccc2)c1NC(=O)c1ccccc1	-0.4	1.7	8.7	1870	18.0	1.6	·
OCCn1c(SCCOc2ccccc2F)nc2ccccc21	-0.2	2.5	1.7	4822	2.7	-0.5	·
SMILES	Vc quorum ag-1	MazEF act	Anthrax LF prot	Bead autofluor	BoNT-F LC inh	BoNT-A LC inh2	Vc quorum ag-2	others
Cn1c(CNc2cccc(Cl)c2)nnc1SCC(=O)OC1CCCCC1	16.7*	-5.7	-7.6	8079	6.2	0.5	0.1
Cc1ccc(Nc2c(-c3ccccn3)nc3cccc(C)n23)cc1	i	-1.6	-0.4	3726	-0.9	-3.7	·
CCCCC[C@@H](C)N1C[C@@H](COCc2ccccc2)Oc2cc(N3CC[C@H](N(C)C)C3)ccc2S1(=O)=O	·	·	-6.4	5858	-16.4	0.9	·
CCN1CCCC1CNC(=O)c1cc(OC)c(OC)c(OC)c1 (centres undefined)	3.2	5.1	0.0	2510	11.1	0.9	0.8
CC1=C(C(=O)N(C(C)C)C(C)C)CC(CC(=O)NCCN2CCOCC2)C(=O)N1Cc1ccc(C(C)(C)C)cc1 (centres undefined)	·	·	-0.7	6290	-10.2	-0.1	·
O=C(Nc1cccc(-c2ccc(N3CCOCC3)nn2)c1)c1ccc([N+](=O)[O-])cc1	14.3	2.4	0.9	5644	2.6	-1.2	0.1
O=c1ncn(-c2cccc(Cl)c2)c2ccccc12	+	-2.5	-27.1	13159	?	-35.6	618.7	HeLa tox=0.5
CCCn1nnnc1NCc1ccc(OC)cc1OC	+	-0.5	-7.1	3552	6.3	0.0	i
O=C(C[n+]1ccc(/C=N/O)cc1)NC1CCCCC1	-0.3	-14.4	-0.2	2120	-2.8	0.0	·
COc1ccc(S(=O)(=O)Nc2ccc(S(=O)(=O)N3CCOCC3)cc2)cc1C	17.9*	7.0	-0.8	2747	-0.8	-0.4	0.4
CC(C)C(=O)Nc1ccc(S(=O)(=O)Nc2nccc(/C=C/c3ccccc3)n2)cc1	i	0.1	-3.4	8421	-13.2	-0.9	·
O=C(Nc1cccc(Cl)c1)Nc1ccc(Cl)cn1	32.1*	0.4	-0.5	2407	7.2	0.0	-0.6
Cc1ccc2[nH]c(=O)c(C(c3nnnn3C(C)(C)C)N3CCN(C(=O)c4ccco4)CC3)cc2c1 (centres undefined)	i	0.4	2.8	10855	-1.2	1.0	·
Cc1ccc2nc(NCCc3ccccc3)c3nncn3c2c1	111.2*	-15.2	-1.7	2998	-4.3	-2.0	1.3
c1cc(CNc2ccc3c(c2)OCO3)ccn1	-0.4	2.8	·	·	·	·	·
CN(C)c1ccc(-c2csc(C(C)(O)c3cccc(F)c3)n2)cc1 (centres undefined)	i	·	-3.6	2924	-3.8	-0.7	·
Cc1ccc(Oc2ccc(Cl)cc2NC(=O)c2cnccn2)cc1	16.7*	12.0	0.3	?	-9.7	-0.6	0.1
Cc1ccccc1NC(=S)NCc1ccc2c(c1)cc(C)n2C	-0.2	8.7	0.2	4862	-20.4	12.3	·

Bioassay records as filed in PubChem.
